According to PubChem BioAssay (NCATS):
Records with an inconclusive call do not appear. Where a call stands in place of a potency, no number is given. Calls of active or inactive are those of the source. The call rests on the fitted dose curve; in most records, active means well fitted inhibition curve with a large enough effect; inconclusive means small, poorly fitted or top-dose-only effect; inactive means no such curve, though single readings can be large or run the other way.

Experiment: P-glycoprotein substrates identified in KB-3-1 adenocarcinoma cell line, qHTS therapeutic library screen (AID 1346986); further: nearly all actives have a fitted effect of over 60% in size
Conditions: KB-3-1 parental cells viability, CellTiter-Glo, 72 h; series mostly up to 44.5 µM
In short: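 In 1536-well format, 500 cells/well received pinned compound titrations and were incubated 72 h, 5% CO2. Viability was read by CellTiter-Glo; cytotoxic if AC50 < 10 uM and efficacy >50%.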

Compound	outcome	Potency
C=C1CCC2(OC1)OC1CC3C4CC=C5CC(O)CC(O[C@@H]6OC[C@H](OC(=O)C(O)C(C)CC)[C@H](O)[C@H]6O[C@@H]6O[C@@H](C)[C@H](O)[C@@H](O)[C@H]6O)C5(C)C4CCC3(C)C1C2C (stereo partly drawn)	inactive [at 9.29 µM]	–
COc1cccc(CN(C(=O)CC(C)(C)C)C2CC(C(=O)N3CCNCC3)N(Cc3ccc4c(c3)OCO4)C2)c1 (stereo not drawn)	–	inactive
CC1CC(=O)C2=C(O1)OC1(C)CCC3C(C)(C)C4OC4C(=O)C3(C)C1C2 (stereo not drawn)	–	inactive
Cc1cccc(-c2nn3c(c2-c2ccnc4ccc(C(N)=O)cc24)CCC3)n1	–	inactive
CC1(CO)CCCC2(C)C3COC(=O)C3=CC(O)C12 (stereo not drawn)	–	inactive
COc1cc(/C=C/C(=O)O[C@@H]2C[C@](O)(C(=O)O)C[C@@H](O)[C@H]2O)ccc1O	–	inactive
COC(=O)c1cc(OC)cc(OC)c1C(=O)c1c(OC)cc2c(c1O)C1CCC(O)C(C)(O2)O1 (stereo not drawn)	–	inactive
CC1(C)CC[C@]2(C(=O)O[C@@H]3O[C@H](CO)[C@@H](O)[C@H](O)[C@H]3O)CC[C@]3(C)C(=CCC4[C@@]5(C)CC[C@H](O[C@@H]6O[C@H](C(=O)O)[C@@H](O[C@@H]7O[C@H](CO)[C@@H](O)[C@H](O)[C@H]7O)[C@H](O)[C@H]6O)C(C)(C)C5CC[C@]43C)C2C1 (stereo partly drawn)	inactive [at 9.29 µM]	–
Cc1nnc(-c2ccc3occ(-c4ccc(S(C)=O)cc4)c3c2)o1 (stereo not drawn)	–	inactive
N#CN1CCC[C@@H](n2nc(-c3ccc(Oc4ccc(F)cc4F)cc3)c(C(N)=O)c2N)C1	–	inactive
COc1ccnc2[nH]cc(C(=O)C(=O)N3CCN(C(=O)c4ccccc4)CC3C)c12 (stereo not drawn)	–	inactive
O=C(COCC(=O)N1CCN(C(c2ccccc2)c2ccccc2)CC1)Nc1ccc(Cl)cc1C(=O)O	–	inactive
COc1c2c(c(C)c3c1C(=O)OC3)OC1(C)CC(O)C34OC(OC)(CCC3(C)C1C2)OC4(C)CO (stereo not drawn)	–	inactive
CC(=O)N[C@H](Cc1c[nH]c2ccccc12)C(=O)OCc1cc(C(F)(F)F)cc(C(F)(F)F)c1	–	inactive
CC(=O)/C=C/C1(O)C(C)CC(O[C@@H]2O[C@H](CO)[C@@H](O)[C@H](O)[C@H]2O)CC1(C)C (stereo partly drawn)	–	inactive
C=CC(C)(O)C1CC2C3(C)CCCC(C)(C)C3C(O)C(O)C2(C)O1 (stereo not drawn)	–	inactive
Cc1[nH]c2ccccc2c1CC(=O)N[C@@H](Cc1ccccc1)C(=O)N(C)c1ccccc1	–	inactive
C=Cc1cc2oc(-c3ccc(O)c(F)c3)nc2cc1O	–	inactive
COc1cc(C2Oc3c(OC)cc(CCCO)cc3C2CO)ccc1O (stereo not drawn)	–	inactive

Compound	outcome	Potency
CC(C)C1NC(=O)C(CC2(O)c3ccccc3N3C(=O)C(Cc4ccccc4)NC32)NC1=O (stereo not drawn)	–	inactive
CC[C@H](C)[C@H](NC(=O)[C@H](Cc1ccc(O)cc1)NC(=O)[C@@H](N)C(C)C)C(=O)N[C@@H](Cc1cnc[nH]1)C(=O)N1CCC[C@H]1C(=O)N[C@@H](Cc1ccccc1)C(=O)O	inactive [at 5.11 µM]	–
CC(=O)/C=C/C1C(C)CC(O[C@@H]2O[C@H](CO)[C@@H](O)[C@H](O)[C@H]2O)CC1(C)C (stereo partly drawn)	–	inactive
COC(=O)c1ccc(OC)cc1O[C@@H]1O[C@H](CO[C@@H]2OC[C@@H](O)[C@H](O)[C@H]2O)[C@@H](O)[C@H](O)[C@H]1O	–	inactive
CCCc1[nH]nc2c1C(c1cc(Cl)cc(Cl)c1O)C(C#N)=C(N)O2 (stereo not drawn)	–	inactive
C=C1[C@@H]2CC[C@@]3(C)[C@H](c4ccoc4)OC(=O)C[C@]13O[C@H]1CC(=O)C(C)(C)[C@H](C(O)C(=O)OC)[C@]12C (stereo partly drawn)	–	inactive
CCC(C)(C)C1CCc2c(sc(NC(=O)c3ccc(Br)cc3)c2C#N)C1 (stereo not drawn)	–	inactive
C[C@@H]1O[C@@H](O[C@H]2[C@H](O[C@H]3[C@H](O[C@H]4CC[C@@]5(C)C(CC[C@]6(C)C5CC=C5[C@@H]7CC(C)(C)CC(=O)[C@]7(C)CC[C@]56C)[C@@]4(C)CO)O[C@H](C(=O)O)[C@@H](O)[C@@H]3O)O[C@H](CO)[C@H](O)[C@@H]2O)[C@H](O)[C@H](O)[C@H]1O (stereo partly drawn)	inactive [at 9.29 µM]	–
COc1cc(C2CC(=O)Nc3c2cc(Br)c2ccccc32)cc(OC)c1OC (stereo not drawn)	–	inactive
CC1CCC2(C(=O)OC3OC(CO)C(O)C(O)C3O)CCC3(C)C(=CCC4C5(C)CCC(O)C(C)(CO)C5CCC43C)C2C1(C)O (stereo not drawn)	–	inactive
C=C1CCc2occ(C)c2[C@H]2[C@H]1[C@@]13O[C@@]1(C[C@@H](C)[C@H]3OC(C)=O)[C@H]1O[C@@]21C	–	inactive
COc1ccc2c(c1)N1C(=O)C[C@@]34C=CC[N@+]5([O-])CC[C@H]2[C@H](CC3)[C@@]145	–	inactive
Cc1c(-c2ccc3c(c2)OCO3)oc2ccc(C(O)C(C)O)cc12 (stereo not drawn)	–	inactive
COc1cc(OC)cc(-c2ccc3c(-c4ccc(F)cc4)[nH]nc3n2)c1	–	inactive
CC(=O)OC1CC2(C)C(CCC(C)C23Cc2c(O)cc4c(c2O3)CNC4=O)C(C)(C)C1O (stereo not drawn)	–	inactive
Cc1cn(C[C@H](N)C(=O)O)c(=O)n(Cc2ccsc2C(=O)O)c1=O	–	inactive
COc1cc(C(=O)OC[C@H]2O[C@@H](OC(C)(C)C(=O)O)[C@H](O)[C@@H](O)[C@@H]2O)cc(OC)c1O	–	inactive
C=C1C2(C)CC3C4(C)C=CC(=O)OC(C)(C)C4CCC3(C)C1(C(=O)OC)C(=O)C(C)(O)C2=O (stereo not drawn)	–	inactive
C=C1CC23CC(=O)C4C(CO)(CO)CCCC4(C)C2CCC1C3 (stereo not drawn)	–	inactive
